# Records with an inconclusive call do not appear. A call without a number means that no potency is given here. Activity calls are given as the source filed them. Calls follow the shape of the dose curve; as a rule, active = well fitted cell-killing curve with a large enough effect; inconclusive = small, poorly fitted or top-dose-only effect, or effect the other way; inactive = no such curve, though single readings can be large or run the other way. Peptide text beside a SMILES is read from it.
# Experiment: Quantitative High-Throughput drug screen in 47 multiple myeloma cell lines against the NCATS MIPE library collection: Karpas620_DSMZ cell viability assay (AID 1918959); also: nearly all actives have a fitted effect of over 30% in size
# Conditions: Karpas620 myeloma viability, CellTiter-Glo ATP luminescence, 48 h; series mostly up to 45.8 µM
# Text: PI: Beverly A. Mock Ph.D.
# Laboratory of Cancer Biology and Genetics,
# Center for Cancer Research, National Cancer Institute,
# National Institute of Health, Bethesda, Maryland
# Drug resistance and disease progression are common in multiple myeloma (MM) patients, underscoring the need for new therapeutic combinations. […] We hypothesized that effective combinations would reduce MYC expression and enhance p16 activity. […] These preclinical data identify potentially useful drug combinations for evaluation in drug-resistant MM and reveal potential mechanisms of combined drug sensitivity.
# Described herein is the primary MIPE qHTS used to cherrypick compounds. Validated compounds were then further tested for potential synergistic activiy.
# [1] Peat TJ, Gaikwad SM, Dubois W, Gyabaah-Kessie N, Zhang S, Gorjifard S, Phyo Z, Andres M, Hughitt VK, Simpson RM, Miller MA, Girvin AT, Taylor A, Williams D, D'Antonio N, Zhang Y, Rajagopalan A, Flietner E, Wilson K, Zhang X, Shinn P, Klumpp-Thomas C, McKnight C, Itkin Z, Chen L, Kazandijian D, Zhang J, Michalowski AM, Simmons JK, Keats J, Thomas CJ, Mock BA. Drug combinations identified by high-throughput screening promote cell cycle transition and upregulate Smad pathways in myeloma. Cancer Lett. 2023 Aug 1;568:216284. doi: 10.1016/j.canlet.2023.216284. Epub 2023 Jun 24. PMID: 37356470; PMCID: PMC10408729.
# SEQUENCE No. (e.g., 1, 2, 3, etc.); […] (e.g., Cells, Incubation, Reagent, etc.); VALUE and DESCRIPTION.
# 1; Cells; 5 uL; white, solid bottom 1536-well Greiner assay plate.
# 2; Compounds; 23 nL; Kalypsis pin tool (Wako USA) equipped with a 1536-well pin head to transfer to the assay plates.
# 3; Incubation; 48 hours; 37C incubation.
# 4; Reagent;5uL; CellTiter Glo (Promega).
# 5; Detector; 425V; Luminescence; Viewlux PerkinElmer.
# NOTES (numbers refer to Sequence numbers above)
# 1. The cell-based screening methods employed in this study were like those previously published. Briefly, the corresponding myeloma cell lines were screened in 1,536-well plates with 500 cells, 5-uL per well for inhibition of cell viability (assessed by measuring ATP levels with CellTiterGlo).
# 2. NCATS MIPE 4.0 library of approved and investigational drugs were added using the Kalypsis pin tool. Wells treated with DMSO only for 100% viability and media only wells for 0% viability were used as controls.
# 3. The assay plates were covered and incubated for 48 hours in a 37C, 5% CO2 incubator with controlled humidity.
# 4. After 48 hours, CellTilter-GloTM luminescent substrate mix (Promega) reagent was added to the assay plate and plates we incubated for 5 min at room temperature.
# 5. Signal was measured as median relative luminescence units on a ViewLux (PerkinElmer) multiplate reader.
# [1] Heske CM, Davis MI, Baumgart JT, Wilson K, Gormally MV, Chen L, Zhang X, Ceribelli M, Duveau DY, Guha R, Ferrer M, Arnaldez FI, Ji J, Tran HL, Zhang Y, Mendoza A, Helman LJ, Thomas CJ. Matrix Screen Identifies Synergistic Combination of PARP Inhibitors and Nicotinamide Phosphoribosyltransferase (NAMPT) Inhibitors in Ewing Sarcoma. Clin Cancer Res. 2017 Dec 1;23(23):7301-7311. doi: 10.1158/1078-0432.CCR-17-1121. Epub 2017 Sep 12. PMID: 28899971; PMCID: PMC6636827.
# Potency is read from the fitted curve at half-maximal effect.
row,SMILES,Potency
1,Cc1cc(=O)c2c(O)c3c(O)cc(=O)c4c3c3c(cc(O)c1c23)C(C)(C)C=4O,14.8 µM (active)
2,COc1cc2nc(N3CCN(C(=O)C4CCCO4)CC3)nc(N)c2cc1OC (stereo not given),inactive
3,O=C1c2ccccc2-c2n[nH]c3cccc1c23,inactive
4,CC(C)(S)[C@@H](N)C(=O)O,inactive
5,Cc1c(OCC(F)(F)F)ccnc1CS(=O)c1nc2ccccc2[nH]1 (stereo not given),inactive
6,CN(C)CCCC1(c2ccc(F)cc2)OCc2cc(C#N)ccc21 (stereo not given),inactive
7,C[C@@H](c1ncncc1F)[C@](O)(Cn1cncn1)c1ccc(F)cc1F,inactive
8,CCOC(=O)C1=C[C@@H](OC(CC)CC)[C@H](NC(C)=O)[C@@H](N)C1,inactive
9,C=C(c1ccc(C(=O)O)cc1)c1cc2c(cc1C)C(C)(C)CCC2(C)C,inactive
10,CCOC(=O)C1=C(O)C(=O)N(Cc2ccccc2)C1,inactive
11,CC1=C(C(=O)O)N2C(=O)[C@@H](NC(=O)[C@H](N)C3=CCC=CC3)[C@H]2SC1,inactive
12,CC(C)[C@H](N)C(=O)OCCOCn1cnc2c(=O)[nH]c(N)nc21,inactive
13,c1cnc2cc3c(cc2n1)C1CNCC3C1,inactive
14,CC(C)c1ccc2c(c1)c(SC(C)(C)C)c(CC(C)(C)C(=O)O)n2Cc1ccc(Cl)cc1,inactive
15,CCN(CC)CCOc1ccc(Cc2ccccc2)cc1,14.8 µM (active)
16,O=C(CCc1ccc(O)cc1)c1c(O)cc(O)cc1O,1.32 µM (active)
17,COc1ccc2cc([C@H](C)C(=O)O)ccc2c1,inactive
18,COC(=O)[C@H](Cc1ccccc1)NC(=O)[C@@H](N)CC(=O)O (H-Asp-Phe-OMe),inactive
19,COc1cc(Nc2c(C#N)cnc3cc(OCCCN4CCN(C)CC4)c(OC)cc23)c(Cl)cc1Cl,11.8 µM (active)
20,CCN(CCO)CCCC(C)Nc1ccnc2cc(Cl)ccc12 (stereo not given),inactive

row,SMILES,Potency
1,CC(=O)NC[C@H]1CN(c2ccc(N3CCOCC3)c(F)c2)C(=O)O1,inactive
2,C[C@H](Cc1ccc(O)c(O)c1)[C@@H](C)Cc1ccc(O)c(O)c1,5.26 µM (active)
3,Nc1nc(OCc2ccccc2)c2[nH]cnc2n1,inactive
4,COC(=O)C1=C(C)NC(C)=C(C(=O)OCCCN2CCC(c3ccccc3)(c3ccccc3)CC2)C1c1cccc([N+](=O)[O-])c1 (stereo not given),inactive
5,CN(c1nccc(=O)[nH]1)C1CCN(c2nc3ccccc3n2Cc2ccc(F)cc2)CC1,inactive
6,Clc1ccc(C(Cn2ccnc2)OCc2c(Cl)cccc2Cl)c(Cl)c1 (stereo not given),18.7 µM (active)
7,S=c1nc[nH]c2nc[nH]c12,inactive
8,CC1(C)NC(=O)N(c2ccc([N+](=O)[O-])c(C(F)(F)F)c2)C1=O,inactive
9,CN(C)c1ccc2nc3ccc(=[N+](C)C)cc-3sc2c1,3.72 µM (active)
10,CC1=C(C)C(=O)C(C(CCCCCC(=O)O)c2ccccc2)=C(C)C1=O (stereo not given),inactive
11,COC1=C(OC)C(=O)C(CCCCCCCCCCO)=C(C)C1=O,11.8 µM (active)
12,Clc1ccc2c(N3CCN(CCCN4CCN(c5ccnc6cc(Cl)ccc56)CC4)CC3)ccnc2c1,inactive
13,COc1cc(OC)c(C(=O)CCCN2CCCC2)c(OC)c1,inactive
14,O=c1ccc2ccc(O)c(O)c2o1,23.5 µM (active)
15,O=C1NC(=O)C(c2ccccc2[N+](=O)[O-])=C1Nc1ccc(O)c(Cl)c1,inactive
16,CNC[C@@H](O)[C@@H](O)[C@H](O)[C@H](O)CO,inactive
17,CC1Cc2ccccc2N1NC(=O)c1ccc(Cl)c(S(N)(=O)=O)c1 (stereo not given),inactive
18,CCOC(=O)C(C)Oc1cccc2c(=O)n(CC(=O)Nc3ccc4c(c3)OCCO4)ccc12 (stereo not given),inactive
19,Nc1ncn([C@H]2C[C@H](O)[C@@H](CO)O2)c(=O)n1,0.132 µM (active)
20,NS(=O)(=O)c1cc(C(=O)O)c(NCc2ccco2)cc1Cl,inactive
